# In PubChem BioAssay:
# Values without a mark were called inactive. Activity calls are given as the source filed them. Unless noted, no rule for the calls is given here.
# Columns and labels:
# [1] = antimalarial activity against Dd2 strain (AID 2302;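 active = growth inhibition above 50% at the single 2 µM test dose, taken to imply half-maximal potency below 2 µM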;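 also: 0% = DMSO untreated growth and 100% = chloroquine plus artemisinin killed control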); details: P. falciparum Dd2 in RBCs, LDH growth readout, 72 h; at 2 µM; hits give high values
# [2] = human hepatoma cell viability loss – ATP luminescence, cytotoxicity control for P. falciparum antimalarial project, primary screen (AID 2303;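 active = inhibition above 50%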;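 also: 0% = DMSO wells and 100% = digitonin-killed cells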); details: HepG2 viability, 24-48 h, at 10 µM, hits give high values
# [3] = target: L-lactate dehydrogenase (Plasmodium falciparum (isolate CDC / Honduras)) (UniProt Q27743); assay: PfLDH activity inhibition – cell lysate, 3D7 strain, counter-screen for P. falciparum growth inhibition project (AID 2304);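 also: 0% = vehicle and 100% = reference inhibitor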; details: P. falciparum 3D7 crude extract, LDH APAD/NBT absorbance; at 2 µM; hits give high values
# Chain of L-lactate dehydrogenase (Plasmodium falciparum (isolate CDC / Honduras)) (Q27743 whole entry, looked up): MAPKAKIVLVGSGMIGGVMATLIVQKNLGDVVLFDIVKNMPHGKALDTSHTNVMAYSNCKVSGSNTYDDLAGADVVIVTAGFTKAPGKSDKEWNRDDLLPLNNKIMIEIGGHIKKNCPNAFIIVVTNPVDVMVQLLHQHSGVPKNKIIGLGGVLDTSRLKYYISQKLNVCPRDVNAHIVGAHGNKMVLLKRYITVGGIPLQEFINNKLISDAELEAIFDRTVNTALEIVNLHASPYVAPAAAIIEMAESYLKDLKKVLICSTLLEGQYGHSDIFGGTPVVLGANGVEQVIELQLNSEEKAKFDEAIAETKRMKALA
# [4] = inhibition of 3D7 malaria parasite growth – strain 3D7 (AID 2306);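 also: 0% = DMSO wells and 100% = chloroquine plus artemisinin control wells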; details: P. falciparum 3D7 erythrocytic growth, LDH absorbance, 72 h; at 2 µM; hits give high values
Structure (SMILES),growth inhibition [1],inhibition [2] [%],inhibition [3] [%],growth inhibition [4]
CC(=NO)C1=C(O)C(c2ccccc2)N(c2ccccc2)C1=O (stereo not given),23%,12,-1,99% (active)
NC(N)=NN=Cc1c[nH]c2ccc(-c3ccccc3)cc12,61% (active),15,-2,84% (active)
CC[C@H](C)[C@H](NC(=O)[C@H](CC1CCCCC1)[C@H](CC)N(O)C=O)C(=O)Nc1ccccn1,95% (active),14,-1,96% (active)
COc1ccc(Nc2nc(NN=Cc3ccc(O)cc3)nc(Nc3ccc([N+](=O)[O-])cc3)n2)cc1,16%,-1,0,93% (active)
ON=C1CCc2cc(-c3cc(-c4ccc(OC5CCNCC5)cc4)oc3-c3ccncc3)ccc21,99% (active),34,3,101% (active)
